Values without a mark were called inactive. Records with an inconclusive call do not appear. Active and inactive are the calls of the source. Unless noted, the call rests on the fitted dose curve; in most records, active means well fitted curve in the direction sought with a large enough effect in the repeat runs; inconclusive means weak or mixed curves; inactive means no such curve, though single readings can be large; an effect the other way counts as inactive or inconclusive.

Assay [1] is described as follows: qHTS assay to identify small molecule antagonists of the estrogen related receptor (ERR) signaling pathway from Tox21 library - cell viability counter screen (AID 1224834). Further: nearly all actives have a fitted effect of over 30% in size. Put shortly:
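Fluorescence from CellTiter-Fluor gives the viability read-out, taken 30 min after reagent addition. Before that, ERR cells seeded 6 h earlier were incubated with compounds for 17.5 h at 37 C.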
For orientation: qHTS replaces the single test concentration by a dilution series.

For assay [2], the target named is Luciferin 4-monooxygenase (Photinus pyralis) (UniProt P08659). Nature of the assay: qHTS assay to identify small molecule inhibitors of firefly luciferase (AID 1224835). Further: nearly all actives have a fitted effect of over 25% in size. Put shortly: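 Inhibition of purified Photinus luciferase is measured by luminescence. Substrate levels (D-luciferin, ATP) sit at their KM values. Each compound is tested in a concentration series.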

Assay [3] in a line: qHTS assay to identify small molecule agonists of the constitutive androstane receptor (CAR) signaling pathway - cell viability counter screen (AID 1224836). Further: nearly all actives have a fitted effect of over 45% in size. Put shortly:
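Viability read-out: CellTiter-Fluor fluorescence after 23 h compound exposure at 37 C/5% CO2 in double-stable HepG2-CYP2B6-hCAR cells, with PK11195 present at 0.75 uM final; compounds tested in 15-point titration.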

The nature of assay [4]: qHTS assay to identify small molecule antagonists of the constitutive androstane receptor (CAR) signaling pathway - cell viability counter screen (AID 1224837). Further: nearly all actives have a fitted effect of over 45% in size. Put shortly: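 HepG2-CYP2B6-hCAR cells, 2500/well, 4 hr pre-incubation; compound titration, 15 conc.; CITCO 50 nM final; 23 hr, 37 C/5% CO2; CellTiter-Fluor, fluorescence intensity.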
The nature of assay [5]: qHTS assay to identify small molecule antagonists of the estrogen related receptor signaling pathway with the pleiotropic PPARgamma coactivator (PGC) from Tox21 10K library - cell viability counter screen (AID 1224840; active means well fitted cell-killing curve with a large enough effect in the repeat runs, not every such curve was filed as active; further: nearly all actives have a fitted effect of over 40% in size). Put shortly: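 PGC/ERR cells, 2,000/well; 6 h pre-incubation 37 C/5% CO2; cpd in DMSO via pin tool; 17.5 h 37 C; CellTiter-Fluor, 30 min; fluorescence.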

Assay [6] is described as follows: qHTS assay to identify small molecule agonists of the hypoxia (HIF-1) signaling pathway - cell viability counter screen (AID 1224844; calls by dose curve; further: nearly all actives have a fitted effect of over 50% in size). Put shortly:
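ME-180 HRE-bla cells, 2,000/well, 0.5% dialyzed FBS; 5 hr settle, 17 hr compound at 37C/5% CO2; CCF4-AM reporter read first, then CellTiter-Glo luminescence after 30 min RT.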

A short description of assay [7]: qHTS assay to identify small molecule agonists of H2AX (AID 1224845; active means well fitted activation curve with a large enough effect in the signal ratio in the repeat runs, not every such curve was filed as active; the % refers to the signal ratio; further: potency means the concentration at half of the fitted maximal effect). Put shortly: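 Phospho-H2AX Ser139 measured by HTRF (ex 320 nm; em 665 and 620 nm) after 24 hr antibody incubation. Compounds, 15 concentrations, 0.76% DMSO, were applied to CHO-K1 cells for 3hr at 37C before lysis.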
Assay [8] can be described thus: qHTS assay to identify small molecule agonists of H2AX - cell viability counter screen (AID 1224847; calls by dose curve;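 further: wild-type CHO-K1 cells; top concentration of the series differs between compounds; nearly all actives have a fitted effect of over 30% in size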). Put shortly:
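CHO-K1 wt, 1000 cells/well, o/n 37C; cpds 15 conc, 3 h 37C, 0.76% DMSO; CellTiter-Glo, 30 min RT, luminescence.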

The nature of assay [9]: qHTS RealTime-Glo MT Cell Viability Assay in HepG2 cells - 24 hour (AID 1224867). Further: nearly all actives have a fitted effect of over 50% in size. Put shortly:
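Cell number in HepG2 cultures estimated from NanoLuc luminescence generated by metabolic reduction of a prosubstrate by living cells. The homogeneous, nonlytic format allowed repeated reads at 0, 8, 16, 24, 32 and 40 h of compound exposure.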

The nature of assay [10]: qHTS RealTime-Glo MT Cell Viability Assay in HepG2 cells - 40 hour (AID 1224870). Further: nearly all actives have a fitted effect of over 50% in size. Put shortly:
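Real-time viability: cells seeded at 600 per well together with NanoLuc and cell-permeant prosubstrate, compounds added after 5 h incubation. Luminescence tracked at 0, 8, 16, 24, 32 and 40 h of exposure.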

Assay [11] deals with Nuclear receptor subfamily 1 group I member 3 (Homo sapiens) (UniProt Q14994). Nature of the assay: qHTS assay to identify small molecule antagonists of the constitutive androstane receptor (CAR) signaling pathway (AID 1224838).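 Further: HepG2 cells stably expressing hCAR with CYP2B6 luciferase reporter stimulated by CITCO; nearly all actives have a fitted effect of over 40% in size.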 Put shortly:
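HepG2-CYP2B6-hCAR cells; 4 h pre-incubation; cpd (15 conc) + CITCO 50 nM final; 24 h, 37 C/5% CO2; ONE-Glo, luminescence.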

The target is the same in assay [12]. The assay is described as follows: qHTS assay to identify small molecule agonists of the constitutive androstane receptor (CAR) signaling pathway (AID 1224839).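 Further: HepG2 cells stably carrying human CAR and a CYP2B6 luciferase reporter; nearly all actives have a fitted effect of over 15% in size.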 Put shortly: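 Luminescence read-out (ONE-Glo, 30 min, room temperature) from double-stable HepG2-CYP2B6-hCAR cells exposed 24 h to 15-point compound series in presence of 0.75 uM PK11195 final.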
Assay [13] addresses Thyrotropin receptor (Homo sapiens) (UniProt P16473). Nature of the assay: qHTS assay to identify small molecule agonists of the thyroid stimulating hormone receptor (TSHR) signaling pathway (AID 1224843; calls by dose curve; further: nearly all actives have a fitted effect of over 45% in size). Put shortly:
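Screening of the Tox21 10K collection used HEK293 cells engineered with TSHR at 800 cells per well. After a 30-min room-temperature compound exposure, HTRF cAMP reagents were added and fluorescence recorded 1 h later.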

A short description of assay [14]: qHTS assay to identify small molecule agonists of the hypoxia (HIF-1) signaling pathway (AID 1224846; active means well fitted activation curve with a large enough effect in the signal ratio in the repeat runs, not every such curve was filed as active; the % refers to the signal ratio). Put shortly:
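Cell line: CellSensor HRE-bla ME-180; 2,000 cells/well; 0.5% dialyzed FBS; 5 h preincubation; DMSO compound pin transfer; 17 h, 37C, 5% CO2; CCF4-AM added; bla FRET signal scored for activation.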

Assay [15] can be described thus: qHTS RealTime-Glo MT Cell Viability Assay in HEK293 cells - 32 hour (AID 1224868). Further: top concentration of the series differs between compounds; nearly all actives have a fitted effect of over 50% in size. Put shortly: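 Homogeneous bioluminescent viability format in HEK293 cells (600 cells/well). Following 5 h at 37 C/5% CO2, 23 nL compound was pintooled; the signal was measured repeatedly during 40 h incubation.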
Assay [16] can be described thus: A CellTox Green Cytotoxicity Assay to monitor cytotoxicity in HEK293 cells - 0 hour (AID 1224869). Further: nearly all actives have a fitted effect of over 50% in size. Put shortly:
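Nonlytic real-time cytotoxicity: HEK293 + CellTox Green reagent plated, 5 h preincubation, pintool compound addition (23 nL in DMSO), 37 C for 40 h, fluorescence measured at successive time points.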

Assay [17] is described as follows: qHTS assay to identify small molecule antagonists of the estrogen related receptor signaling pathway with the pleiotropic PPARgamma coactivator (PGC) from Tox21 10K library (AID 1224841; call rule not given here). Put shortly: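 PGC/ERR cell line, 2,000 cells/well; 6 h pre-incubation 37 C/5% CO2; compounds (DMSO) pinned in; 18 h, 37 C; One-Glo, 30 min RT; luminescence.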
Assay [18] in a line: qHTS assay to identify small molecule agonists of the estrogen related receptor signaling pathway with the pleiotropic PPARgamma coactivator (PGC) from Tox21 10K library (AID 1224842). Further: nearly all actives have a fitted effect of over 15% in size. Put shortly:
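Luminescence from One-Glo (30 min, room temperature) measured after PGC/ERR cells had 18 h at 37 C with pinned compound (23 nL in DMSO). Cells had been seeded at 2,000 per well and pre-incubated 6 h.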

Assay [19] is described as follows: qHTS assay to identify small molecule antagonists of the estrogen related receptor (ERR) signaling pathway from Tox21 library (AID 1224848). Further: nearly all actives have a fitted effect of over 50% in size. Put shortly:
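Antagonist-mode screen of the Tox21 10K library in an NTP-provided ERR reporter cell line; 18 h compound exposure at 37 C, luminescence measured with ONE-Glo.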

A short description of assay [20]: qHTS assay to identify small molecule agonists of the estrogen related receptor (ERR) signaling pathway from Tox21 library (AID 1224849; calls by dose curve; further: nearly all actives have a fitted effect of over 15% in size). Conditions: ERR reporter cell line, ONE-Glo luciferase, 18 h; at 92.4 µM (top of the series) unless noted. Put shortly:
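ERR cells, 6 h pre-incubation 37 C/5% CO2; cpd in DMSO pinned; 18 h 37 C; ONE-Glo added, 30 min RT; luminescence read. Agonist mode, qHTS.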
On the % scale 0 is the no-effect control and ±100 the full control effect.

Sequence of Thyrotropin receptor (Homo sapiens) (P16473 whole entry, looked up): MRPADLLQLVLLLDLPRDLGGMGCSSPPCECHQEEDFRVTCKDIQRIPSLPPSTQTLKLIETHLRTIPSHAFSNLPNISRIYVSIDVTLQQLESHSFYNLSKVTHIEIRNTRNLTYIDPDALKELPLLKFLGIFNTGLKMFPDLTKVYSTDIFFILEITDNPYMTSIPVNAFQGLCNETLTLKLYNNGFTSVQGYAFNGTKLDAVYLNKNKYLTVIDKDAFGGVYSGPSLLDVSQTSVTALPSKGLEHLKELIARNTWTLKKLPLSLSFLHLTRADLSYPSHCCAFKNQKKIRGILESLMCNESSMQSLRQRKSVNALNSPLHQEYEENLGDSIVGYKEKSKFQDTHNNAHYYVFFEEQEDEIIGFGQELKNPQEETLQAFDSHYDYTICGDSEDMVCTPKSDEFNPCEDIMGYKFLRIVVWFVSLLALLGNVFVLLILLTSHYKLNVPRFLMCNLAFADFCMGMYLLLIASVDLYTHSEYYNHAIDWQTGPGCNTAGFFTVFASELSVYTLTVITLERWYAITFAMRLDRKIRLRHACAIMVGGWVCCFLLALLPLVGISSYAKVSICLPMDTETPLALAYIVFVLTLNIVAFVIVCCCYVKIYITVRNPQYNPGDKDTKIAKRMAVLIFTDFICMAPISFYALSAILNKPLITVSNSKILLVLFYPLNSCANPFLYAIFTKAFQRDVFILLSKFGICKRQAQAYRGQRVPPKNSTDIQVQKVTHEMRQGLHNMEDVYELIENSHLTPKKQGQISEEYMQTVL
Sequence of Luciferin 4-monooxygenase (Photinus pyralis) (P08659 whole entry, looked up): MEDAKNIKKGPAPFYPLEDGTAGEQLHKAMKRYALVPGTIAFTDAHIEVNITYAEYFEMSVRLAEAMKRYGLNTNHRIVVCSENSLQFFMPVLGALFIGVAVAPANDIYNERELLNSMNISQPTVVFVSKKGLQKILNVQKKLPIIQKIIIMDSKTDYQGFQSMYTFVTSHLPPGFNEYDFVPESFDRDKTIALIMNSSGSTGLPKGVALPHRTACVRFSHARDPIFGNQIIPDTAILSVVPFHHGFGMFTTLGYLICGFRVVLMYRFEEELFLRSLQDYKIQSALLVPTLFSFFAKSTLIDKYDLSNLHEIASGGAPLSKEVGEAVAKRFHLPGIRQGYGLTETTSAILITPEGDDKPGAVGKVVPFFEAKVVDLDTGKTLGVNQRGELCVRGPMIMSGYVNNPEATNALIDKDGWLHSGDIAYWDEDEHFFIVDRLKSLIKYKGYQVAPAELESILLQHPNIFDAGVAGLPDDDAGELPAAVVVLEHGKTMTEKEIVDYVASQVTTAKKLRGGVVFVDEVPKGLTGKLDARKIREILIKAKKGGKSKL
Sequence of Nuclear receptor subfamily 1 group I member 3 (Homo sapiens) (Q14994 whole entry, looked up): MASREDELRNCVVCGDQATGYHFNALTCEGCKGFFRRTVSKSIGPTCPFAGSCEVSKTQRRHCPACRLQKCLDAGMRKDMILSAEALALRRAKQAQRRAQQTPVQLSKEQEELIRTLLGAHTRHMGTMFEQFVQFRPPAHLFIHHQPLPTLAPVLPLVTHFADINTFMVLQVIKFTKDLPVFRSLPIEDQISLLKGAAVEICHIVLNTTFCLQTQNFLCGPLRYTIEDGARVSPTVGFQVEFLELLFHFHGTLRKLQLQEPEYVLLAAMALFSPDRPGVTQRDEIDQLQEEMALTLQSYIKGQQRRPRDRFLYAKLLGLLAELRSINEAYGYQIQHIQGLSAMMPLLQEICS

In the case of `C#C[C@]1(O)C=C[C@H]2[C@@H]3CCC4=CC(=O)CC[C@@H]4[C@H]3CC[C@@]21CC`, the Potency entry in [1], in assay [2], in assay [3], in [4], in assay [5] and in assay [6] was “inactive” each time. In addition, the Potency result in [8], in assay [9] and in assay [10] was “inactive” in each case. In addition, in [7], the Potency was 19.6 µM (active).

As to `COP(=S)(OC)Oc1ccc(S(N)(=O)=O)cc1`, the Potency entry in assay [1], in assay [2], in assay [3], in [11], in assay [12] and in assay [5] was “inactive” each time. Also, the Potency result in [13], in assay [6], in assay [7], in assay [8], in assay [15] and in assay [16] was “inactive” each time. For the same molecule, in [10], the Potency entry is “inactive”. Moreover, the outcome in assay [14] was inactive.

With `CC(C(=O)c1ccccc1)N(C)C` (stereo not drawn), the Potency result in [1], in assay [2], in [3], in assay [4], in [5] and in assay [6] was “inactive” each time. The Potency result in [7], in assay [8], in assay [9], in assay [15], in assay [16] and in [10] was “inactive” each time. In addition, the outcome in [14] was inactive.

As to `ClC(Cl)Br`, the Potency entry in assay [1], in assay [2], in [3], in assay [11], in [12] and in assay [5] was “inactive” each time. Further, the Potency entry in [13], in assay [6], in [7], in assay [8], in assay [9] and in [15] was “inactive” throughout. Further, the Potency entry in assay [16] and in assay [10] was “inactive” in each case. The molecule was classed as inactive in assay [14].

Consider `N#Cc1ccncc1`, for which the Potency entry in assay [1], in assay [2], in [3], in [4], in [5] and in assay [17] was “inactive” each time. The Potency result in assay [6], in assay [8], in [19], in assay [9], in [15] and in assay [16] was “inactive” throughout. For the same molecule, the Potency result in assay [10] was “inactive”. Besides, the molecule was classed as inactive in [18] and in assay [14]. Further, the activity change, positive = activation in [20] was 5.77%.

As to `Cc1ncc(CNC(=O)N(CCCl)N=O)c(N)n1`, the Potency result in assay [1], in [2], in assay [3], in [4], in [5] and in assay [13] was “inactive” throughout. Moreover, the Potency result in assay [6], in assay [7], in assay [8], in assay [9], in [15] and in assay [16] was “inactive” in each case. Also, in [10], the Potency entry was “inactive”.

With `CCCCP(CCCC)CCCC`, the Potency entry in [1], in assay [2], in [3], in [4], in assay [5] and in [13] was “inactive” in each case. The Potency result in [6], in assay [7], in [8], in [9], in assay [15] and in [16] was “inactive” in each case. Moreover, the Potency entry in assay [10] is “inactive”. Besides, the call in assay [14] was inactive.

As to `O=S(=O)(O)C(F)(F)C(F)(F)C(F)(F)C(F)(F)C(F)(F)C(F)(F)F`, the Potency result in assay [1], in [2], in [3], in assay [11], in [12] and in assay [5] was “inactive” in each case. The Potency result in [13], in [6], in assay [7], in assay [9], in [15] and in [10] was “inactive” throughout. Moreover, in [14], the molecule was classed as inactive.

Source of the values: PubChem BioAssay (Tox21).
